From PubChem BioAssay (NCI)
The panel holds about 79,000 compounds, 15% with a hit somewhere; the sample as a whole holds those more often. Rule as the data show it: active = growth inhibition above about 70%; inactive = the rest.

Tests used:
[1] = NCI Yeast Anticancer Drug Screen. Data for the rad50 strain (AID 155);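 also: 0% = growth of vehicle-only cultures of the same strain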; settings: S. cerevisiae rad50 strain growth inhibition; at 50.0 µM; hits give high values
Outline: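 Yeast carrying a defined DNA repair defect were exposed to test compounds, and growth was compared with vehicle-treated controls to give percent inhibition.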

[2] = NCI Yeast Anticancer Drug Screen. Data for the mec2-1 strain (AID 157); settings: S. cerevisiae mec2-1 strain, at 50.0 µM, hits give high values
Outline: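 Yeast mec2-1 mutant treated with compound. Readout: growth inhibition vs vehicle controls.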

[3] = NCI Yeast Anticancer Drug Screen. Data for the sgs1 mgt1 strain (AID 161);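 also: 0% = growth of cultures given vehicle only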; settings: S. cerevisiae sgs1 mgt1 strain, at 50.0 µM, hits give high values
Outline: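 Read-out: growth inhibition vs vehicle controls. Cells: mutant yeast strain deficient in DNA damage repair.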

[4] = NCI Yeast Anticancer Drug Screen. Data for the cln2 rad14 strain (AID 165);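 also: 0% = growth equal to vehicle treated cultures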; settings: S. cerevisiae cln2 rad14 strain, at 50.0 µM, hits give high values
Outline: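 cln2 rad14 yeast strain; compound exposure; growth inhibition read vs vehicle controls.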

[5] = NCI Yeast Anticancer Drug Screen. Data for the bub3 strain (AID 167); settings: S. cerevisiae bub3 mutant strain, at 50.0 µM, hits give high values
Outline: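 Compounds were applied to a genetically altered yeast strain carrying a cell-cycle control defect. Growth inhibition was scored against vehicle-treated controls.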

[6] = NCI Yeast Anticancer Drug Screen. Data for the mlh1 rad18 strain (AID 175); settings: S. cerevisiae mlh1 rad18 strain growth inhibition; at 50.0 µM; hits give high values
Outline: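 Yeast w/ defined DNA-repair lesions; compound exposure; growth vs vehicle controls → % inhibition.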

Measured: growth inhibition

CCOC(CN1CCCCC1)OCC
inactive: [1] -7.85% | [2] -7.6% | [3] 17.1% | [4] 8.7% | [5] -1.6% | [6] 6.65%

C/C=C\C=C\C(=O)O
inactive: [1] -30.4% | [2] -17% | [3] -38.3% | [4] 4.3% | [5] -19.8% | [6] -31.9%

O=C(O)CC1CCCNC1 (stereo unspecified)
inactive: [1] -11.3% | [2] 1.95% | [3] -13.7% | [4] -18.6% | [5] -16% | [6] -16.3%

CNC(=O)c1ccccc1O
inactive: [1] 21.2% | [2] 8.55% | [3] 5.65% | [4] 11.3% | [5] 5.15% | [6] 2.35%

Cc1ccc(O)c(C(=O)CCCC(=O)c2cc(C)ccc2O)c1
inactive: [1] -4.6% | [2] 7.9% | [3] 7.7% | [4] 12.5% | [5] -8.3% | [6] 4.35%

O=C(CNC(=O)C(CSC(c1ccccc1)(c1ccccc1)c1ccccc1)NC(=O)OCc1ccccc1)OCc1ccccc1[N+](=O)[O-] (stereo unspecified)
inactive: [1] 4.9% | [2] 8.85% | [3] -4.15% | [4] -7.95% | [5] -7.05% | [6] 20.1%

CCC(Sc1cc(Cl)c(C)cc1S(=O)(=O)Nc1nc(N)nc(N(C)C)n1)C(=O)O (stereo unspecified)
inactive: [1] -16.1% | [2] -10.1% | [3] 6.3% | [4] 25.2% | [5] -12.3% | [6] 2%

CCCCCCCCCCN(CCCCCCCCCC)CC(O)c1cc(-c2ccc(Cl)cc2)nc2ccccc12 (stereo unspecified)
inactive: [1] 25.6% | [2] 17.1% | [3] 39.4% | [4] 31.2% | [5] 34.6% | [6] 50.2%

COC(=O)C1C(c2ccccc2)C1(C#N)C#N (stereo unspecified)
inactive: [1] -42.5% | [2] 2.55% | [3] -1% | [4] -25.6% | [5] -5.55% | [6] 3.3%

COC(C)(C)C/C=C/C(C)=C/C=C/C(C)=C\C=C\C(C)=C\C=C\C=C(C)\C=C\C=C(C)\C=C\C=C(C)\C=C\CC(C)(C)OC
inactive: [1] -10.8% | [2] -1.65% | [3] -26.9% | [4] 2.25% | [5] -12.2% | [6] -12.1%

NC(=S)Nc1ccccc1-c1ccccc1
inactive: [1] 36.2% | [2] 13.8% | [3] 25% | [4] -6.9% | [5] 32.5% | [6] 33.2%

OC(Cc1cccc(=S)[nH]1)(c1ccccc1)c1ccccc1
inactive: [1] -7.35% | [2] -7.25% | [3] -9.25% | [4] -37.9% | [5] -1.8% | [6] -26.3%

CC(C)c1ccc2c(c1)C=C1OC(=O)[C@]3(C)CCC[C@@]2(C)C13 (stereo partly specified)
inactive: [1] 35.1% | [2] 21.9% | [3] 54.2% | [4] 40% | [5] 26.4% | [6] 17.1%

O=c1c2ccccc2nc2sc3nc4ccccc4c(=O)n3n12
inactive: [1] 4% | [2] -10.8% | [3] -8.85% | [4] -56% | [5] -4.2% | [6] -11.8%

CNCc1ccccc1
inactive: [1] -1.25% | [2] -2.8% | [3] -21% | [4] -23% | [5] -19.8% | [6] -3.4%

CNC(=O)NC1C(O)COC(OC)C1O (stereo unspecified)
inactive: [1] -2.65% | [2] 3.4% | [3] -0.6% | [4] -37.1% | [5] -4.15% | [6] 0.25%

O=C(COc1cc(Cl)c(Cl)cc1Cl)Nc1ccccc1Br
inactive: [1] 2.5% | [2] -6.9% | [3] 0.1% | [4] -15.9% | [5] 2.2% | [6] -8.85%

COC(=O)/C=C/C1C2C3(CCC(C)C12C)OCCS3 (stereo unspecified)
inactive: [1] -23.4% | [2] -14.2% | [3] -4.45% | [4] -5.3% | [5] -6.95% | [6] -30.1%

CCCCCN(C(=O)CCC)c1ccccc1
inactive: [1] 45.8% | [2] 8.5% | [3] 24.5% | [4] 17.7% | [5] 3.2% | [6] 41.8%

O=C1NC(=O)C(=C/C=C/C=C\C2C(=O)NC(=O)NC2=O)C(=O)N1
inactive: [1] -15.1% | [2] -38.4% | [3] -10.1% | [4] 2.1% | [5] -23.1% | [6] -10.6%

CC(=O)NC(CCCNC(=O)N(CCCl)N=O)C(=O)NCc1ccccc1 (stereo unspecified)
inactive: [1] -1.85% | [2] -16.5% | [3] 1.75% | [4] 23.3% | [5] 2.65% | [6] -13.6%
